For 40 compounds, outcome results are on record in PubChem BioAssay (NCATS).

Results filed as inconclusive are left out. Active and inactive are the calls of the source. Calls come from the whole dose curve; as a rule, active = well fitted curve in either direction with a large enough effect (not every such curve was filed as active); inconclusive = small, poorly fitted or top-dose-only effect, or another doubt; inactive = flat fitted curve, though single readings scatter.

The test addresses Mitogen-activated protein kinase 10 (Mus musculus) (UniProt Q61831). Briefly: JNK3 AlphaScreen Assay (AID 530).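 Note: kinase came from lysate of stimulated human HepG2 cells.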 The note with it: JNK3 lysate, c-Jun phosphorylation; series mostly up to 57.1 µM. An outline of the steps:
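Phosphorylation of biotinylated GST-cJun(1-79) at Ser73 is measured by AlphaScreen proximity luminescence. Enzyme is JNK3 in HepG2 lysates activated with interleukin-1beta and tumor necrosis factor alpha; ATP is 10 uM final.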
Turning to `CCN(CC)CCn1c(-c2ccccc2)nc2c(NCc3ccccc3)nc(C)nc21`, the outcome was inactive.

In the case of `CCN1CCCC1Cn1c(-c2ccccc2)nc2c(NCc3ccccc3)nc(C)nc21` (stereo not given), the compound was classed as inactive.

With `CCN1CCCC1Cn1c(-c2ccccc2)nc2c(NC3CCCCC3)nc(C)nc21` (stereo not given), the outcome was inactive.

As to `CCCn1c(-c2ccc(F)cc2)nc2c(N3CCN(Cc4nc(OC)cc(OC)n4)CC3)nc(C)nc21`, the compound was called inactive.

For the compound `CCN1CCCC1Cn1c(-c2ccccc2)nc2c(NCCOC)nc(C)nc21` (stereo not given), the compound was called inactive.

Consider `CCCn1c(-c2ccc(F)cc2)nc2c(N3CCN(CCn4ccnc4)CC3)nc(C)nc21`, for which the outcome was inactive.

In the case of `CCCn1c(-c2ccc(F)cc2)nc2c(NCCCCN3CCCC3)nc(C)nc21`, the call was inactive.

Take `Cc1nc(NCc2ccccc2)c2nc(-c3ccccc3)n(CCN3CCCCC3)c2n1`: the call was inactive.

Regarding `CCCn1c(C)nc2c(NCCCCN(C)C)nc(C)nc21`, the compound was called inactive.

For the compound `Cc1nc(N2CCOCC2)c2nc(-c3ccccc3)n(CCN3CCCCC3)c2n1`, the call was inactive.

Take `CCCn1c(-c2ccc(F)cc2)nc2c(NC3CCN(Cc4ccccc4)CC3)nc(C)nc21`: the call was inactive.

`CCN(CC)CCCCn1c(-c2ccccc2)nc2c(NCCOC)nc(C)nc21`: the result was inactive.

As to `CCCn1c(C)nc2c(NCCN3CCCCC3)nc(C)nc21`, the call was inactive.

As for `CCN(CC)CCCn1c(-c2ccccc2)nc2c(NCCOC)nc(C)nc21`, the compound was classed as inactive.

With `Cc1nc(NCc2ccccc2)c2nc(-c3ccccc3)n(CCCN(C)C)c2n1`, the outcome was inactive.

Regarding `Cc1nc(N2CCOCC2)c2nc(-c3ccccc3)n(CC3CCN(C)CC3)c2n1`, the result was inactive.

For the compound `CCCCNc1nc(C)nc2c1nc(-c1ccccc1)n2CCN1CCCCC1`, the compound was classed as inactive.

As for `Cc1nc(NCc2ccccc2)c2nc(-c3ccccc3)n(C3CCN(Cc4ccccc4)C3)c2n1` (stereo not given), the call was inactive.

For the compound `Cc1nc(NCc2ccccc2)c2nc(-c3ccccc3)n(CC3CCN(C)CC3)c2n1`, the outcome was inactive.

As for `COCCNc1nc(C)nc2c1nc(-c1ccccc1)n2C1CCN(Cc2ccccc2)C1` (stereo not given), the compound was called inactive.

Regarding `CCCn1c(-c2ccc(F)cc2)nc2c(NC3CCN(Cc4ccccc4)C3)nc(C)nc21` (stereo not given), the compound was classed as inactive.

Take `CCCn1c(C)nc2c(N(C)CCN(C)C)nc(C)nc21`: the outcome was inactive.

`CCCCNc1nc(C)nc2c1nc(-c1ccccc1)n2CC(C)(C)CN(C)C`: the result was inactive.

Consider `CCN(CC)CCn1c(-c2ccccc2)nc2c(N3CCOCC3)nc(C)nc21`, for which the call was inactive.

Turning to `Cc1nc(NCc2ccccc2)c2nc(-c3ccccc3)n(CCCN3CCCCC3C)c2n1` (stereo not given), the call was inactive.

In the case of `CCCn1c(-c2ccc(F)cc2)nc2c(NCCCN(C)C)nc(C)nc21`, the result was inactive.

Turning to `CCCn1c(C)nc2c(NCC3CCCN3CC)nc(C)nc21` (stereo not given), the result was inactive.

As for `CCCn1c(C)nc2c(N(CCN(CC)CC)CCN(CC)CC)nc(C)nc21`, the result was inactive.

Regarding `Cc1nc(NC2CCCCC2)c2nc(-c3ccccc3)n(CCN3CCCCC3)c2n1`, the call was inactive.

Turning to `CCCCNc1nc(C)nc2c1nc(-c1ccccc1)n2CCCN1CCCCC1C` (stereo not given), the call was inactive.

Turning to `CCCn1c(C)nc2c(N3CCC(N(C)C)C3)nc(C)nc21` (stereo not given), the outcome was inactive.

With `CCCn1c(C)nc2c(N3CCN(C)CC3)nc(C)nc21`, the result was inactive.

Take `CCCn1c(-c2ccc(F)cc2)nc2c(N3CCCN(Cc4ccccc4)CC3)nc(C)nc21`: the call was inactive.

Turning to `CCCCNc1nc(C)nc2c1nc(-c1ccccc1)n2C1CCN(Cc2ccccc2)C1` (stereo not given), the compound was classed as inactive.

With `COCCNc1nc(C)nc2c1nc(-c1ccccc1)n2CC1CCN(C)CC1`, the call was inactive.

Take `Cc1nc(NCc2ccccc2)c2nc(-c3ccccc3)n(CC(C)(C)CN(C)C)c2n1`: the result was inactive.

As for `CCCn1c(C)nc2c(NC(C)CN(C)C)nc(C)nc21` (stereo not given), the outcome was inactive.

Consider `Cc1nc(NCCO)c2nc(-c3ccccc3)n(CC3CCN(C)CC3)c2n1`, for which the compound was called inactive.

Take `CCCn1c(C)nc2c(N3CCC(N4CCN(C)CC4)CC3)nc(C)nc21`: the call was inactive.

Regarding `Cc1nc(NCCO)c2nc(-c3ccccc3)n(CCCN(C)C)c2n1`, the call was inactive.
